Assay outcomes: PubChem BioAssay, National Center for Advancing Translational Sciences (NCATS)
An excerpt weighted towards active compounds, which were near 5.5% of everything screened.
MBNL1-CUG inh – qHTS Assay for Inhibitors of MBNL1-poly(CUG) RNA binding | Muscleblind-like protein 1 (Homo sapiens), Q9NR56 | AID 2675, 2010 | Potency, µM (doses to about 57.5 µM), for inactives: at the top dose activity change, negative = inhibition, usual class: inhibitors | 0.036% of 280,000 active | TR-FRET MBNL1-His/biotin-(CUG)12 binding, 665/545 ratio; active = well fitted inhibition curve with a large enough effect in the signal ratio, with a control signal flat, not every such curve was filed as active; inconclusive = small, poorly fitted or top-dose-only effect, or effect the other way, or a change in a side signal; inactive = no such curve, though single readings can be large or run the other way; the % refers to the signal ratio; note: potency is the fitted concentration of half-maximal effect; % is set by controls: 0 for no effect and ±100 for the full control effect
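Ratiometric TR-FRET (665 over 545 nm, excitation 340 nm) tracks disruption of MBNL1-His/biotin-(CUG)12 complex after 60 min at room temperature, with compounds at 92 nM to 58 uM final.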
CtBP-E1A inh – qHTS Assay for Inhibitors of the CtBP/E1A Interaction; 0.49% of 340,000 active; AlphaScreen GST-E1A/His-CtBP binding, 1536-well; stronger effect = lower value; CtBP / adenovirus E1A interaction (AlphaScreen); activity change, % (concentration not given with the values); in the data active = activity change below about -65%; inconclusive = mostly about -30% to -63%; note: % is set by controls: 0 for no effect and ±100 for the full control effect
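Protein mix (5X: 125 nM each GST-E1A, His-CtBP) was incubated with pinned compound 2 h at 37 deg C in dark, in 50 mM Tris pH 8.0 buffer with 300 mM NaCl. Glutathione donor and nickel acceptor beads followed; AlphaScreen signal read after 1 h.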
VP16 counter – VP16 counterscreen qHTS for inhibitors of ROR gamma transcriptional activity; 3.5% of 310,000 active; Potency, µM (highest dose often 53.6 µM), inactives show top-dose activity, negative = inhibition, hits mostly inhibitors; AID 2546, 2010; Drosophila S2 Gal4-VP16 UAS-luciferase, luminescence, 20 h;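 note: Gal4-VP16 expression switched on by copper sulfate through the metallothionein promoter; potency is the fitted concentration of half-maximal effect; % is set by controls: 0 for no effect and ±100 for the full control effect; nearly all actives have a fitted effect of over 50% in size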
CBFb RUNX1 block – qHTS Assay for Compounds Blocking the Interaction Between CBF-beta and RUNX1 for the Treatment of Acute Myeloid Leukemia; Runt-related transcription factor 1 (Homo sapiens) + Core-binding factor subunit beta …; AlphaScreen CBFb-His/RUNX1-biotin binding, biochemical; Potency, µM (highest dose often 59.8 µM), inactives show at the highest dose activity, negative = inhibition, most hits filed as inhibitors; 230,000 tested, under 10 active; AID 1477, 2009; note: % of control where 0% means no effect
Target sequence (Q01196 whole entry, looked up): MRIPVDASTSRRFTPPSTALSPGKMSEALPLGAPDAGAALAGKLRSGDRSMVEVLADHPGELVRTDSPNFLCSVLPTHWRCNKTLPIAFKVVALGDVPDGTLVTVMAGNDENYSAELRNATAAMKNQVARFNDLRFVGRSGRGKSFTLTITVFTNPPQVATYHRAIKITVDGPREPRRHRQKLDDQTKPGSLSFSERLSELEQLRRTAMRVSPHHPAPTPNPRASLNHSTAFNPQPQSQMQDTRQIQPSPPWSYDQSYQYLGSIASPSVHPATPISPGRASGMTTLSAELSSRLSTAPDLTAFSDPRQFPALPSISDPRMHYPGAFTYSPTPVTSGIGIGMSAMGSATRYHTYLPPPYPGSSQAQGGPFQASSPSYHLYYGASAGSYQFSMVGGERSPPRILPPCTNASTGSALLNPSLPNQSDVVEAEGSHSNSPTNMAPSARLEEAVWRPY
Target sequence (Q13951 whole entry, looked up): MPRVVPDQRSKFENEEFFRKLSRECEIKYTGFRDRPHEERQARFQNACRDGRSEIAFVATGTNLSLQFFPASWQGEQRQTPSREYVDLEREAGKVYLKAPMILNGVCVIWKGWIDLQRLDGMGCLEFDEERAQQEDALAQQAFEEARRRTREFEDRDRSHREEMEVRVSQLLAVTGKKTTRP
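Interaction loss through any mechanism counts as activity. Pre-formed complex of His-CBF-beta and biotin-RUNX1 (30 nM apiece) is incubated with compound 15 min, then with 50 ng nickel and 50 ng streptavidin beads for 90 min before AlphaScreen detection.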
RORg inh – qHTS for inhibitors of ROR gamma transcriptional activity. Potency, µM (series often up to 53.6 µM), for the others: top-dose activity change, negative = inhibition, most hits filed as inhibitors. Drosophila S2 Gal4-RORgamma UAS-luciferase reporter, 20 h. 5.4% of 310,000 active. Nuclear receptor ROR-gamma (Mus musculus), P51450. AID 2551, 2010; note: potency is the fitted concentration of half-maximal effect; % is set by controls: 0 for no effect and ±100 for the full control effect; nearly all actives have a fitted effect of over 60% in size
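Luciferase reporter read in Schneider cells carrying Gal4-RORγ (mouse) and UAS-Photinus luciferase; cells given compound 1 h before 700 uM copper sulfate induction, then incubated 20 h at ambient temperature.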
Six1-Eya2 inh – qHTS Assay for Inhibitors of the Six1/Eya2 Interaction. Homeobox protein SIX1 (Homo sapiens) + Protein phosphatase EYA2 (Homo sapiens), …. AlphaScreen GST-Six1/His-Eya2 binding, biochemical; stronger effect = lower value. activity change, % (test concentration not listed). 0.56% of 360,000 active; in the data active = activity change below about -65%; inconclusive = mostly about -30% to -63%; note: % is set by controls: 0 for no effect and ±100 for the full control effect
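Compounds are tested against tagged Six1 and Eya2 proteins bridged by glutathione donor and nickel acceptor beads; after a one-hour incubation at 37 °C without light, AlphaScreen emission is recorded.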
An asterisk follows results filed as active; u = inconclusive; x = no result given; [ ] = remark or other dose. Unless noted, calls come from the whole dose curve; as a rule, active = well fitted curve in the direction sought with a large enough effect; inconclusive = small, poorly fitted or top-dose-only effect, or another doubt; inactive = no such curve, though single readings can be large; an effect the other way counts as inactive or inconclusive.

SMILES	MBNL1-CUG inh	CtBP-E1A inh	VP16 counter	CBFb RUNX1 block	RORg inh	Six1-Eya2 inh
CCNC(=S)NNC(=O)c1ccccc1OC(F)F	4%	7	u	7%	4µM*	4
COc1cc(C(=O)Nc2nc3ccccc3[nH]2)ccc1OC(F)F	-5%	-7	7.9µM*	-6%	5µM*	-3
COc1ccccc1/C=N/NC(=O)c1nnn(-c2nonc2N)c1-c1cccs1	u	x	-8%	x	0%	-2
CN(C)C(=O)c1ccc(-c2ccc3ncnc(Nc4ccc(F)cc4)c3c2)cc1	x	x	1%	x	12%	x
O=C(COc1ccccc1C(=O)N/N=C\c1ccc(O)c(O)c1)N/N=C/c1ccc(O)c(O)c1	u	-77*	-2%	x	-17%	-79*
COc1ccc(/C=C/C(=O)Nc2ccccc2C(=O)O)cc1OC	u	x	7.9µM*	11%	3.5µM*	x
Cc1noc(C)c1C(=O)NCC(=O)Nc1ccccc1Br	x	x	x	x	x	7
COc1ccccc1-c1nnc(NC(=O)CCS(=O)(=O)c2ccccc2)o1	7%	-9	10µM*	x	10µM*	-16
Cc1ccc(NC(=O)CCNC(=O)Cn2cnc3ccccc3c2=O)cc1F	-1%	4	-5%	x	12%	6
Cc1nc2ccccc2n1CC(O)COc1ccccc1Cl (centres undefined)	-1%	-11	18µM*	3%	u	-15
O=C(CSc1ccc2nnc(-c3cccnc3)n2n1)Nc1ccc(F)cc1F	-11%	-69*	-8%	x	22%	u
COc1cccc([C@H]2Oc3ccc(OC)cc3/C(=N\O[C@@H](C)c3cn([C@H](CO)Cc4ccccc4)nn3)[C@@H]2O)c1	x	x	1%[10 µM]	-1%[13.1 µM]	-2%[10 µM]	x
CC/C(=N\NC(=O)c1ccoc1C)c1ccc(C)o1	-17%	-15	10%	9%	5µM*	0
CCC(=O)NC(=S)Nc1ccc(NC(=O)c2ccc(OC)cc2)cc1	u	1	-2%	1%	2%	4
CC(CCc1ccccc1)NC(=O)COC(=O)c1cccc(N(C)C)c1 (centres undefined)	-4%	x	5%	x	4%	-9
CC(C)N(C(=O)CSc1nc2ccccc2n1-c1ccccc1)C(C)C	-8%	2	u	-2%	11µM*	-3
CC(C)C1COC(c2cccn2Cc2ccccc2Cl)=N1 (centres undefined)	1%	6	7%	2%	u	8
O=C(/C=C/c1ccc(F)cc1)NC(=S)Nc1ccccc1	1%	-4	10µM*	x	7.9µM*	-1
CC1=NN(C(=O)c2ccccc2C)C(O)(c2ccc(Cl)cc2)C1 (centres undefined)	-7%	4	7.9µM*	x	6.3µM*	1
Cc1cc(C)nc(NC(=O)CSc2nc3ccccc3o2)n1	4%	2	6%	-1%	u	-1
O=C(O)CN1C(=O)C=CC1=O	x	1	x	x	x	-4
COc1ccc(-c2csc(C(C)(O)c3cccc(F)c3)n2)cc1OC (centres undefined)	x	-4	x	x	x	-9
Cn1c(CNc2cccc(Cl)c2)nnc1SCC#N	-7%	16	-12%	0%	25%	-2
CCN(CC)CCN(C(=O)C1=COCCO1)c1nc2c(OC)ccc(OC)c2s1	-15%	1	-7%	x	13%	-5
Cn1nccc1C(=O)NC1CCCc2c1cnn2-c1cc(F)cc(F)c1 (centres undefined)	-4%	-6	u	x	u	5
SMILES	MBNL1-CUG inh	CtBP-E1A inh	VP16 counter	CBFb RUNX1 block	RORg inh	Six1-Eya2 inh
CC(=O)NC(c1cccc(F)c1)c1nc(-c2ccc3ccccc3c2)cs1 (centres undefined)	x	-2	x	x	x	-2
O=C(NC(=S)N1CCc2ccccc21)c1ccccc1	-22%	8	0.5µM*	1%	0.56µM*	0
CCCCN(CC)S(=O)(=O)c1ccc(C(=O)Nc2nnc(-c3ccccc3Cl)o2)cc1	-6%	x	0.79µM*	1%	u	x
N/C(Cc1ccc(Cl)cc1)=N\OC(=O)c1ccccc1	0%	3	-22%	8%	-22%	12
CCOc1ccc(OCC)c(NS(=O)(=O)c2ccc3c(c2)n(C)c(=O)c(=O)n3C)c1	-2%	0	x	12%	0.32µM*	1
CCCOc1ccc(-c2c(C(=O)N/N=C/c3ccc(OC)cc3)nnn2-c2nonc2N)cc1	4%	0	u	0%	16µM*	-6
Cc1cccc(OCCn2cc(/C=N/NC(=O)c3ccncc3)c3ccccc32)c1	-3%	-24	5.6µM*	u	4.5µM*	0
CCOC(=O)C1=C(Nc2ccccc2)CSC1	x	0	x	x	x	-1
CCOC(=O)C1(CCc2ccccc2)CCN(Cc2ccccn2)CC1	6%	0	11µM*	9%	5µM*	10
O=C(NC(=S)Nc1ccccc1)c1ccc(-c2ccccc2)cc1	x	4	4.5µM*	-7%	3.5µM*	2
COc1cc(OC)cc(-c2nc3ccccc3c(=O)n2OC(=O)c2ccccc2C)c1	-2%	1	u	-2%	13µM*	-1
COc1ccc(CNC(=O)CC[C@H]2O[C@@H](n3ccc(=O)[nH]c3=O)[C@H](O)[C@@H]2O)cc1	x	7	x	x	x	1
CCOc1ccc(C(=O)NC(=S)N2CCN(c3ccc(C(F)(F)F)cc3[N+](=O)[O-])CC2)cc1	x	13	0.25µM*	4%	0.32µM*	0
Cc1nc2ccc(S(=O)(=O)c3ccc4nc(C)[nH]c4c3)cc2[nH]1	-10%	-14	-2%	-4%	18%	-7
Cc1cccc(CNc2nc(-c3ccccc3CN(C)C)nc3ccccc23)c1	x	x	u	x	22µM*	x
CC(C)(C)OC(=O)NCc1ccc(CNC(=O)c2[nH]cnc2C(=O)N[C@@H](Cc2ccccc2)C(=O)OCc2ccccc2)cc1	-8%	-7	u	x	11µM*	-11
COCc1cccc(-c2csc(C(NC(C)=O)c3ccccc3)n2)c1 (centres undefined)	x	29	x	x	x	19
